This is an account of results in PubChem BioAssay AID1259336 (Sattelle Laboratory, UCL Respiratory, Division of Medicine, …, 2017).

A number with no mark means an inactive call. Activity calls are given as the source filed them. Rule as the data show it: active = log2 fold change growth below about -1.8; inactive = the rest.

The assay in a line: C. elegans growth inhibition, whole organism, log2 fold change (AID 1259336).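 Also: growth scored by imaging after five days at 20 °C.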 Conditions: anthelmintic screen, active compounds read low.
On to `NC(N)=Nc1ccc(-c2ccc(-c3ccc(N=C(N)N)c(Cl)c3)o2)cc1Cl`, for which the log2 fold change growth is -0.555.
In the case of `CCCCc1ccc(C(=O)Nc2nccc3ccccc23)nc1`, the log2 fold change growth was 0.243.
Consider `CCCCCCCCCCCCCCCCOP(=O)([O-])OCC[N+](C)(C)C`, for which the log2 fold change growth is 0.528.
Turning to `CC(C)(C)CN1C(=O)C(c2ccccc2)(c2ccccc2)N=C1N`, the log2 fold change growth was -5.48 (active).
The figure for `CCC(=O)Nc1ccccc1C(=O)Nc1ccccn1` is 0.194; for `Cc1cc(C)n2nc(C(=O)Nc3cc(C(F)(F)F)ccc3N3CCOCC3)nc2n1` it is 0.174.
For `COc1ccc(Cl)cc1NC(=O)CN(C)C(=O)c1cnn(-c2ccccc2)n1` the value was -0.154.
Consider `CN1CCCC1CCO[C@](C)(c1ccccc1)c1ccc(Cl)cc1` (stereo partly drawn), for which the log2 fold change growth is 0.213.
The figure for `c1ccc(-c2nc(NC3CCCCC3)cc(C3CC3)n2)nc1` is -0.0356; for `NCCN(C(=O)c1ccc(Cl)cc1Cl)c1ccc(OCc2ccc(Cl)cc2)cc1` it is -0.0401.
The figure for `O=C(c1cc2ccccc2o1)N1CCN(Cc2ccc3c(c2)OCO3)CC1` is 0.212; for `COc1cccc2c(C)nc(N=C(N)N)nc12` it is 0.0276.
For `N=C(N)c1ccc(OCCCCCOc2ccc(C(=N)N)cc2)cc1` the value was 0.291.
On to `CC(C)(C)n1nc(Cc2ccc(F)c(Cl)c2)c2c(N)ncnc21`, for which the log2 fold change growth was -1.01.
The figure for `O=C(C1CCN(c2nnc(-n3cccc3)s2)CC1)N1CCC(Cc2ccccc2)CC1` is 0.102; for `CC(C)(C(=O)Nc1ccc(F)cc1)n1cc(-c2ccccc2F)cn1` it is 0.0447; for `Cc1ccc(NC(=O)c2nc[nH]c2C(=O)Nc2nc3ccccc3[nH]2)c(C)c1` it is -0.815.
For `COc1ccc2nccc(NC(=O)C3CCN(CCc4ccc(Cl)cc4)CC3)c2n1` the value was 0.423; for `CC[C@H](CO)NCCN[C@H](CC)CO`, -0.0318.
`CCc1ccc([C@@H]2C[C@H](C(F)(F)F)n3ncc(C(=O)NCc4ccc(OC)cc4)c3N2)cc1`: the log2 fold change growth is -1.82 (active).
The figure for `COc1cncc(-c2cncc(N3CCN(c4ccncc4)CC3)n2)c1` is -0.191.
For `COc1ccc2nc(C)cc(OCC(=O)NCc3ccccc3)c2c1` the value was 0.118; for `CN1CCC(c2cc(-c3ccncc3)c(-c3ccc(F)cc3)[nH]2)CC1`, -0.12; for `FC(F)(F)c1cc(NCCc2ccccc2)nc(-c2ccccn2)n1`, -0.968.
Turning to `Clc1cccc(CO[C@H]2CCc3ccccc3[C@@H]2n2ccnn2)c1`, the log2 fold change growth was 0.571.
The figure for `O=C(OCc1ccccc1)N1CCC(c2cc(-c3ccncc3)c(-c3ccc(F)cc3)[nH]2)CC1` is -0.374.
The figure for `O=C(CCC1CCCCC1)Nc1cccc(-c2nnc(-c3ccco3)o2)c1` is 0.147; for `O=C1[C@@H](Oc2ccccc2)[C@@H](c2ccc(Cl)cc2)N1CCn1cnc2c(NCc3ccccc3)ncnc21` it is -0.167; for `COc1ccc(Oc2ccc([C@@H](C)N(C)c3ncc4c(N)nc(N)nc4n3)cc2)cc1` it is 0.282.
The figure for `CN1CCN(c2nccc3[nH]c(-c4ccc(F)c(F)c4)nc23)CC1` is -0.373; for `N#Cc1nc(-c2ccccc2F)oc1NCCc1ccccc1` it is -0.468; for `CNc1nnc(Sc2cnn(-c3ccccc3)c(=O)c2Cl)s1` it is -0.948.
As for `CC(C)n1nc(-c2cc3c(Cl)cccc3[nH]2)c2c(N)ncnc21`, the log2 fold change growth is -2.56 (active).
The figure for `Cc1cc(C)c2cc(C(=O)NC3CCCCCCC3)[nH]c2c1` is -0.0221; for `Cc1nc(-c2ccccn2)nc(N(C)CCc2ccccc2)c1Cl` it is -0.0752.
The figure for `CNc1cc(C)nc([C@@H]2CN(C(=O)c3n[nH]c4ccccc34)CCO2)c1` is 0.0798.
Take `N#Cc1ccc(-c2cnc(N)c(-c3ccc(C(N)=O)cc3)n2)cc1`: the log2 fold change growth is -0.619.
Turning to `c1cc(C2=NCCN2)cc(-c2cc(-c3ccc(C4=NCCN4)cc3)no2)c1`, the log2 fold change growth was 0.193.
